The nature of assay [1]: NCI Yeast Anticancer Drug Screen. Data for the rad50 strain (AID 155).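 Also: 0% = growth of vehicle-only cultures of the same strain.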 The settings on record: S. cerevisiae rad50 strain growth inhibition, stronger effect = higher value. The method in brief:
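Relative growth inhibition (compound vs vehicle) was measured in yeast with a defined repair-gene alteration.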

Assay [2] is described as follows: NCI Yeast Anticancer Drug Screen. Data for the mec2-1 strain (AID 157). The settings on record: S. cerevisiae mec2-1 strain, stronger effect = higher value. The method in brief:
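Yeast mec2-1 mutant treated with compound. Readout: growth inhibition vs vehicle controls.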

Assay [3] is described as follows: NCI Yeast Anticancer Drug Screen. Data for the sgs1 mgt1 strain (AID 161).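 Also: 0% = growth of cultures given vehicle only.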 The settings on record: S. cerevisiae sgs1 mgt1 strain, stronger effect = higher value. In a few lines:
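Read-out: growth inhibition vs vehicle controls. Cells: mutant yeast strain deficient in DNA damage repair.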

Assay [4] can be described thus: NCI Yeast Anticancer Drug Screen. Data for the cln2 rad14 strain (AID 165).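 Also: 0% = growth equal to vehicle treated cultures.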 The settings on record: S. cerevisiae cln2 rad14 strain, stronger effect = higher value. The method in brief:
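cln2 rad14 yeast strain; compound exposure; growth inhibition read vs vehicle controls.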

Assay [5] is described as follows: NCI Yeast Anticancer Drug Screen. Data for the bub3 strain (AID 167). The following applies: S. cerevisiae bub3 mutant strain, stronger effect = higher value. In a few lines:
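Screening used yeast with an engineered genetic alteration affecting cell cycle control. Compound-exposed cultures were compared with vehicle cultures, and reduced growth was taken as inhibition.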

Assay [6] is described as follows: NCI Yeast Anticancer Drug Screen. Data for the mlh1 rad18 strain (AID 175). The following applies: S. cerevisiae mlh1 rad18 strain growth inhibition, stronger effect = higher value. In a few lines: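 Yeast w/ defined DNA-repair lesions; compound exposure; growth vs vehicle controls → % inhibition.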
Setting [7] is: at 5.0 µM (retest, dose inferred, filed as 0.5).
Setting [8] is: at 50.0 µM (retest, dose inferred, filed as 5.0).

About 79,000 compounds went through this panel and 15% of them were active in at least one assay; those are over-represented in the sample as a whole. A number with no mark means an inactive call. Activity calls are given as the source filed them. Rule as the data show it: active = growth inhibition above about 70%; inactive = the rest.

As to `CCCCCCCCCCCCCCCC[N+](C)(CCO)Cc1cnc[nH]1` (stereo not given), the growth inhibition was 97% (active) in assay [1] (setting [7]); 98% (active) in assay [1] (setting [8]); 90.2% (active) in assay [1] (at 50.0 µM); 97% (active) in assay [2] (setting [7]); 99% (active) in assay [2] (setting [8]); 87.4% (active) in assay [2] (at 50.0 µM). Besides, the growth inhibition in assay [3] (setting [7]) was 98% (active); in assay [3] (setting [8]) it was 99% (active); in assay [3] (at 50.0 µM), 90.8% (active); in assay [4] (setting [7]) it was 98% (active); in assay [4] (setting [8]) it was 99% (active); in assay [4] (at 50.0 µM), 86.8% (active). The growth inhibition is 99% (active) in assay [5] (setting [7]); 99% (active) in assay [5] (setting [8]); 88% (active) in assay [5] (at 50.0 µM); 94% (active) in assay [6] (setting [7]); 98% (active) in assay [6] (setting [8]); 88.6% (active) in assay [6] (at 50.0 µM).

Take `O=C(c1ccco1)N(C(=S)N1CCN(c2ccccn2)CC1)c1ccccc1`: the growth inhibition in assay [1] (setting [7]) is 3%; in assay [1] (setting [8]) it was 76% (active); in assay [1] (at 50.0 µM) it was 77.2% (active); in assay [2] (setting [7]), 8%; in assay [2] (setting [8]) it was 51%; in assay [2] (at 50.0 µM), 47.4%. For the same compound, the growth inhibition in assay [3] (setting [7]) is -1%; in assay [3] (setting [8]) it was 71% (active); in assay [3] (at 50.0 µM), 63.4%; in assay [4] (setting [7]), 31%; in assay [4] (setting [8]), 53%; in assay [4] (at 50.0 µM), 36.5%. For the same compound, the growth inhibition in assay [5] (setting [7]) is -2%; in assay [5] (setting [8]) it was 60%; in assay [5] (at 50.0 µM), 53%; in assay [6] (setting [7]) it was -2%; in assay [6] (setting [8]), 78% (active); in assay [6] (at 50.0 µM), 57.4%.

For `CCCCCCCNCCCCCC`, the growth inhibition is 64% in assay [1] (setting [7]); 92% (active) in assay [1] (setting [8]); 67.7% in assay [1] (at 50.0 µM); 20% in assay [2] (setting [7]); 69% in assay [2] (setting [8]); 63.8% in assay [2] (at 50.0 µM). Besides, the growth inhibition was 73% (active) in assay [3] (setting [7]); 93% (active) in assay [3] (setting [8]); 84.7% (active) in assay [3] (at 50.0 µM); 28% in assay [4] (setting [7]); 86% (active) in assay [4] (setting [8]); 68.3% in assay [4] (at 50.0 µM). Further, the growth inhibition in assay [5] (setting [7]) was 75% (active); in assay [5] (setting [8]), 97% (active); in assay [5] (at 50.0 µM), 67.1%; in assay [6] (setting [7]), 78% (active); in assay [6] (setting [8]) it was 94% (active); in assay [6] (at 50.0 µM), 48.6%.

For `Cn1c(N)c(NC(=O)CCl)c(=O)n(C)c1=O`, the growth inhibition was 21% in assay [1] (setting [7]); 20% in assay [1] (setting [8]); 16.4% in assay [1] (at 50.0 µM); 3% in assay [2] (setting [7]); 5% in assay [2] (setting [8]); -5.8% in assay [2] (at 50.0 µM). Also, the growth inhibition in assay [3] (setting [7]) was -13%; in assay [3] (setting [8]), -2%; in assay [3] (at 50.0 µM) it was -16.9%; in assay [4] (setting [7]), 1%; in assay [4] (setting [8]), 2%; in assay [4] (at 50.0 µM), 12.8%. Further, the growth inhibition in assay [5] (setting [7]) was 8%; in assay [5] (setting [8]), 7%; in assay [5] (at 50.0 µM), -2.45%; in assay [6] (setting [7]), 7%; in assay [6] (setting [8]), 0%; in assay [6] (at 50.0 µM), 16.9%.

In the case of `N#CC1Oc2ccccc2N1C(=O)c1ccccc1` (stereo not given), the growth inhibition was 2% in assay [1] (setting [7]); 12% in assay [1] (setting [8]); 33% in assay [1] (at 50.0 µM); 0% in assay [2] (setting [7]); 7% in assay [2] (setting [8]); 54.1% in assay [2] (at 50.0 µM). In addition, the growth inhibition is -3% in assay [3] (setting [7]); -4% in assay [3] (setting [8]); 36% in assay [3] (at 50.0 µM); -6% in assay [4] (setting [7]); 0% in assay [4] (setting [8]); -0.55% in assay [4] (at 50.0 µM). In addition, the growth inhibition in assay [5] (setting [7]) is -8%; in assay [5] (setting [8]), 48%; in assay [5] (at 50.0 µM), 77.3% (active); in assay [6] (setting [7]), 2%; in assay [6] (setting [8]), 4%; in assay [6] (at 50.0 µM), 64.3%.

For the compound `Cc1c(C#N)c(N)nc2c(C(N)=O)nsc12`, the growth inhibition in assay [1] (setting [7]) is -2%; in assay [1] (setting [8]), -13%; in assay [1] (at 50.0 µM), 13.2%; in assay [2] (setting [7]), -2%; in assay [2] (setting [8]) it was -8%; in assay [2] (at 50.0 µM) it was 8.75%. In addition, the growth inhibition is -3% in assay [3] (setting [7]); -9% in assay [3] (setting [8]); 10.7% in assay [3] (at 50.0 µM); -2% in assay [4] (setting [7]); -18% in assay [4] (setting [8]); 53.6% in assay [4] (at 50.0 µM). The growth inhibition was 9% in assay [5] (setting [7]); 16% in assay [5] (setting [8]); -8.4% in assay [5] (at 50.0 µM); -1% in assay [6] (setting [7]); -11% in assay [6] (setting [8]); 26.2% in assay [6] (at 50.0 µM).

With `COc1ccc2c(c1)CC[C@@H]1[C@@H]2CC[C@]2(C)/C(=N/OCCN3CCCCC3)CC[C@@H]12`, the growth inhibition is 60% in assay [1] (setting [7]); 97% (active) in assay [1] (setting [8]); 76.3% (active) in assay [1] (at 50.0 µM); 56% in assay [2] (setting [7]); 98% (active) in assay [2] (setting [8]); 71.2% (active) in assay [2] (at 50.0 µM). Moreover, the growth inhibition in assay [3] (setting [7]) is 33%; in assay [3] (setting [8]), 97% (active); in assay [3] (at 50.0 µM), 86.8% (active); in assay [4] (setting [7]), 20%; in assay [4] (setting [8]), 96% (active); in assay [4] (at 50.0 µM), 78.7% (active). Moreover, the growth inhibition is 33% in assay [5] (setting [7]); 98% (active) in assay [5] (setting [8]); 79.8% (active) in assay [5] (at 50.0 µM); 80% (active) in assay [6] (setting [7]); 98% (active) in assay [6] (setting [8]); 83% (active) in assay [6] (at 50.0 µM).

As for `CCC(CC)(C(=O)Nc1ccc2c(c1)c(=O)c1ccccc1n2C)C(=O)Nc1ccc2c(c1)c(=O)c1ccccc1n2C`, the growth inhibition in assay [1] (setting [7]) was 7%; in assay [1] (setting [8]), 97% (active); in assay [1] (at 50.0 µM), 97% (active); in assay [2] (setting [7]), -3%; in assay [2] (setting [8]), 86% (active); in assay [2] (at 50.0 µM), 77.7% (active). The growth inhibition in assay [3] (setting [7]) is -25%; in assay [3] (setting [8]) it was 71% (active); in assay [3] (at 50.0 µM), 70.8% (active); in assay [4] (setting [7]), -4%; in assay [4] (setting [8]), 75% (active); in assay [4] (at 50.0 µM), 73% (active). Besides, the growth inhibition in assay [5] (setting [7]) was -10%; in assay [5] (setting [8]), 78% (active); in assay [5] (at 50.0 µM) it was 61.2%; in assay [6] (setting [7]), -6%; in assay [6] (setting [8]), 92% (active); in assay [6] (at 50.0 µM) it was 95.7% (active).

As to `O=C(Nc1cc(Cl)cc(Cl)c1)OCCCl`, the growth inhibition was 53% in assay [1] (setting [7]); 87% (active) in assay [1] (setting [8]); 90.8% (active) in assay [1] (at 50.0 µM); 32% in assay [2] (setting [7]); 77% (active) in assay [2] (setting [8]); 93% (active) in assay [2] (at 50.0 µM). Besides, the growth inhibition was 36% in assay [3] (setting [7]); 84% (active) in assay [3] (setting [8]); 93.8% (active) in assay [3] (at 50.0 µM); 24% in assay [4] (setting [7]); 63% in assay [4] (setting [8]); 92% (active) in assay [4] (at 50.0 µM). The growth inhibition was 41% in assay [5] (setting [7]); 88% (active) in assay [5] (setting [8]); 92.6% (active) in assay [5] (at 50.0 µM); 53% in assay [6] (setting [7]); 93% (active) in assay [6] (setting [8]); 92.5% (active) in assay [6] (at 50.0 µM).

In the case of `CC(C)c1ccc2nc3ccc(C(=O)NCCN4CCN(c5ccccc5)CC4)cn3c(=O)c2c1`, the growth inhibition in assay [1] (setting [7]) was 18%; in assay [1] (setting [8]), 97% (active); in assay [1] (at 50.0 µM), 12.1%; in assay [2] (setting [7]), -9%; in assay [2] (setting [8]), 98% (active); in assay [2] (at 50.0 µM) it was 16.6%. The growth inhibition was 18% in assay [3] (setting [7]); 99% (active) in assay [3] (setting [8]); 13.2% in assay [3] (at 50.0 µM); 3% in assay [4] (setting [7]); 97% (active) in assay [4] (setting [8]); -7.8% in assay [4] (at 50.0 µM). Further, the growth inhibition in assay [5] (setting [7]) is 14%; in assay [5] (setting [8]), 98% (active); in assay [5] (at 50.0 µM), -7.5%; in assay [6] (setting [7]), 4%; in assay [6] (setting [8]), 97% (active); in assay [6] (at 50.0 µM) it was 5.15%.

The values are drawn from PubChem BioAssay (NCI).
